Drawing on PubChem BioAssay (NCI), this text covers growth for eight molecules.

Experiment in all cases: NCI-60 one-dose screen, 48 h (100 = growth as untreated, 0 = no growth, -100 = all killed)
In one assay the test system is 786-0 renal. The note with it: 10 µM.
In another assay the test system is K-562 leukemia. The note with it: 10 µM.
The subject of the next assay is MALME-3M melanoma. The note with it: 10 µM.
The test system of the next assay is RXF 393 renal. The note with it: 10 µM.
For the next assay, the system named is EKVX NSCLC. The note with it: 10 µM.
In another assay the test system is SN12C renal. The note with it: 10 µM.
Another assay deals with UO-31 renal. The note with it: 10 µM.
The next assay has as its system TK-10 renal. The note with it: 10 µM.
A further assay concerns ACHN renal. The note with it: 10 µM.
Another assay relates to CAKI-1 renal. The note with it: 10 µM.
The next assay concerns CCRF-CEM leukemia. The note with it: 10 µM.
In a further assay the test system is OVCAR-8 ovarian. The note with it: 10 µM.
For a further assay, the system named is OVCAR-5 ovarian. The note with it: 10 µM.
The next assay relates to OVCAR-4 ovarian. The note with it: 10 µM.
Another assay concerns SK-OV-3 ovarian. The note with it: 10 µM.
In another assay the test system is OVCAR-3 ovarian. The note with it: 10 µM.
The subject of a further assay is NCI/ADR-RES ovarian. The note with it: 10 µM.
A further assay has as its system BT-549 breast. The note with it: 10 µM.
The next assay has as its system MCF7 breast. The note with it: 10 µM.
Another assay relates to MDA-MB-468 breast. The note with it: 10 µM unless noted.

Where “and” joins values, the source holds several entries; their conditions need not be identical. Identical values can stand only once. About 83,000 compounds went through this panel and 20% of them were active in at least one assay; those are over-represented in the sample as a whole.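 Interpretation: 100, growth as untreated; towards 0, rising growth inhibition; 0, no net growth; 0 to -100, cell death. Compounds scoring below 10 were considered active.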 A number with no mark means an inactive call. Calls of active or inactive are those of the source.

In the case of `O=C(/C=C/c1ccc(F)cc1)c1nc2ccccc2n1Cc1ccc(F)cc1`, the growth with 786-0 renal was -31.5% (active); with K-562 leukemia, 1.64% (active); in the assay with MALME-3M melanoma, -23.8% (active); with RXF 393 renal it was -67.6% (active); in the assay with EKVX NSCLC, 13.6%; in the assay with SN12C renal, 21.9%. The growth in the assay on UO-31 renal is -33.6% (active); in the assay on TK-10 renal it was 12.2%; with ACHN renal, -45.4% (active); with CAKI-1 renal, 43.9%; with CCRF-CEM leukemia, 7.89% (active); with OVCAR-8 ovarian, 2.66% (active). In addition, the growth in the assay with OVCAR-5 ovarian was -7.92% (active); with OVCAR-4 ovarian it was 56.8%; with SK-OV-3 ovarian, 70.4%; in the assay on OVCAR-3 ovarian it was 22.9%; with NCI/ADR-RES ovarian, -42.5% (active); with BT-549 breast, -23.8% (active). Also, the growth was 7.32% (active) in the assay with MCF7 breast and -15.7% (active) in the assay on MDA-MB-468 breast.

With `C#CCCCN(CCNc1ccnc2cc(Cl)ccc12)C(=O)CCC(=O)O[C@@H]1O[C@@H]2OC3(C)CC[C@H]4[C@H](C)CC[C@@H]([C@H]1C)[C@@]24OO3`, the growth was 46.9% in the assay with 786-0 renal; 13% in the assay with K-562 leukemia; 20.3% with MALME-3M melanoma; 34.3% in the assay with RXF 393 renal; 42.3% with EKVX NSCLC; 36.1% in the assay with SN12C renal. In addition, the growth in the assay on UO-31 renal was 14.3%; in the assay with TK-10 renal, 50.1%; in the assay with ACHN renal, 29.4%; in the assay on CAKI-1 renal it was 41.4%; in the assay with CCRF-CEM leukemia, 24.4%; with OVCAR-8 ovarian, 17%. Also, the growth with OVCAR-5 ovarian is 45.1%; in the assay on OVCAR-4 ovarian, 41.3%; in the assay on SK-OV-3 ovarian, 79.3%; in the assay with OVCAR-3 ovarian, 25.7%; in the assay on NCI/ADR-RES ovarian, 16.2%; with BT-549 breast, 37.3%. In addition, the growth was 14.2% in the assay on MCF7 breast and -3.36% (active) in the assay on MDA-MB-468 breast.

As for `CCOP(=O)(OCC)C(NC(C)=O)C(=O)SCCN` (configuration not stated), the growth is 103% in the assay on 786-0 renal; 100% in the assay on K-562 leukemia; 105% with MALME-3M melanoma; 100% with EKVX NSCLC; 97.9% with SN12C renal; 81% in the assay on UO-31 renal. Further, the growth with TK-10 renal is 99.5%; in the assay on ACHN renal it was 112%; with CAKI-1 renal it was 101%; with CCRF-CEM leukemia, 100%; in the assay on OVCAR-8 ovarian, 109%; in the assay with OVCAR-5 ovarian, 104%. Further, the growth in the assay on OVCAR-4 ovarian was 110%; in the assay on SK-OV-3 ovarian it was 117%; with OVCAR-3 ovarian, 147%; in the assay with NCI/ADR-RES ovarian it was 105%; with BT-549 breast, 111%; with MCF7 breast it was 95.5%. Also, the growth with MDA-MB-468 breast is 124%.

`CC1=C(COCCOC(=O)c2ccc(S(=O)(=O)F)cc2)C2=C(C)C3(CC3)[C@@](C)(O)C(=O)C2=C1`: the growth is -3.81% (active) with 786-0 renal; 32.6% in the assay with K-562 leukemia; -78.2% (active) with MALME-3M melanoma; -81.4% (active) in the assay on RXF 393 renal; -32.7% (active) in the assay with EKVX NSCLC; -19.9% (active) with SN12C renal. Further, the growth is -33.3% (active) in the assay on UO-31 renal; 7.99% (active) in the assay on TK-10 renal; -19.3% (active) in the assay on ACHN renal; -1.85% (active) with CAKI-1 renal; 15.8% with CCRF-CEM leukemia; -0.659% (active) in the assay on OVCAR-8 ovarian. The growth in the assay with OVCAR-5 ovarian is -43.7% (active); in the assay with OVCAR-4 ovarian, -23% (active); in the assay on SK-OV-3 ovarian, -5.65% (active); with OVCAR-3 ovarian, 9.3% (active); in the assay on NCI/ADR-RES ovarian, -43.2% (active); with BT-549 breast, -83% (active). The growth was 10.9% in the assay on MCF7 breast and -87.5% (active) with MDA-MB-468 breast.

For the molecule `COP(=O)(CC(F)(F)C(F)(F)F)OC`, the growth in the assay with 786-0 renal is -3% (active); in the assay on K-562 leukemia it was 10.9%; in the assay with MALME-3M melanoma, -59.1% (active); with EKVX NSCLC it was 81.1%; with SN12C renal it was 76.2%; with UO-31 renal, -81.8% (active). Further, the growth was -40.6% (active) with TK-10 renal; -97.6% (active) in the assay on ACHN renal; 10.3% in the assay on CAKI-1 renal; 5.28% (active) with CCRF-CEM leukemia; -75.6% (active) in the assay on OVCAR-8 ovarian; 68.9% in the assay on OVCAR-5 ovarian. For the same molecule, the growth was -13.4% (active) with OVCAR-4 ovarian; 118% in the assay with SK-OV-3 ovarian; -3.42% (active) with OVCAR-3 ovarian; 61.8% with NCI/ADR-RES ovarian; 37.3% with BT-549 breast; 3.91% (active) in the assay with MCF7 breast. For the same molecule, the growth in the assay with MDA-MB-468 breast is -53.6% (active).

With `CC(C)C[C@H](NC(=O)CNC(=O)C[C@H]1O[C@@H]2OC3(C)CC[C@H]4[C@H](C)CC[C@@H]([C@H]1C)[C@@]24OO3)B(O)O`, the growth in the assay with 786-0 renal was 21%; in the assay on K-562 leukemia it was 4% (active); in the assay with MALME-3M melanoma it was -56.5% (active); with RXF 393 renal, -81.6% (active); in the assay on EKVX NSCLC, 26.7%; with SN12C renal, -53.1% (active). Further, the growth is 15.5% with UO-31 renal; 12.1% in the assay on TK-10 renal; 7.48% (active) in the assay with ACHN renal; 19.2% with CAKI-1 renal; -9.96% (active) in the assay with CCRF-CEM leukemia; 5.76% (active) with OVCAR-8 ovarian. Further, the growth is -28.3% (active) in the assay with OVCAR-5 ovarian; 22.1% with OVCAR-4 ovarian; 41.6% with SK-OV-3 ovarian; -12.4% (active) in the assay on OVCAR-3 ovarian; 94.2% in the assay on NCI/ADR-RES ovarian; -83.5% (active) in the assay on BT-549 breast. For the same molecule, the growth with MCF7 breast is 19.1%; in the assay with MDA-MB-468 breast it was -60.8% (active).

On to `O=C(/C=C/c1ccccc1)c1nc2ccccc2n1Cc1ccc(F)cc1`, for which the growth in the assay with 786-0 renal is -88.3% (active); in the assay on K-562 leukemia, -8.55% (active); with MALME-3M melanoma, -28.3% (active); in the assay on RXF 393 renal it was -89.3% (active); with EKVX NSCLC it was -60.5% (active); in the assay on SN12C renal it was -5.26% (active). The growth in the assay with UO-31 renal was -78.5% (active); in the assay on TK-10 renal it was -14.3% (active); in the assay with ACHN renal, -55% (active); in the assay on CAKI-1 renal, 31.2%; with CCRF-CEM leukemia, -23.7% (active); in the assay on OVCAR-8 ovarian it was 4.71% (active). The growth is -15.1% (active) in the assay on OVCAR-5 ovarian; 47.7% in the assay with OVCAR-4 ovarian; 64.9% in the assay with SK-OV-3 ovarian; -47.5% (active) in the assay with OVCAR-3 ovarian; -49.6% (active) with NCI/ADR-RES ovarian; -65% (active) with BT-549 breast. Besides, the values for the growth with MCF7 breast and with MDA-MB-468 breast were -32.7% (active) and -90.3% (active), respectively.

As for `CC1=C(CCC=NNC(N)=O)C2=C(C)C3(CC3)[C@@](C)(O)C(=O)C2=C1`, the growth with 786-0 renal is -3.6% (active); in the assay on MALME-3M melanoma, -93.4% (active); with RXF 393 renal, -80.8% (active); in the assay with EKVX NSCLC it was -25.1% (active); in the assay with SN12C renal it was -61.3% (active); in the assay on UO-31 renal, -65.2% (active). For the same molecule, the growth was -10.5% (active) with TK-10 renal; -37.7% (active) in the assay with ACHN renal; -59.8% (active) in the assay with CAKI-1 renal; 10.4% in the assay with CCRF-CEM leukemia; -58.7% (active) in the assay on OVCAR-8 ovarian; -35.8% (active) with OVCAR-5 ovarian. For the same molecule, the growth in the assay on OVCAR-4 ovarian was -38.1% (active); in the assay on SK-OV-3 ovarian it was -72.1% (active); in the assay on OVCAR-3 ovarian, -57.4% (active); in the assay with NCI/ADR-RES ovarian it was -39.3% (active); in the assay with BT-549 breast, -33.7% (active); in the assay with MCF7 breast, -74.8% (active). Further, in the assay with MDA-MB-468 breast, the growth was -81.5% (active) and -65.8% (active).
